Among all 340,000 compounds or so, about 2,800 (0.82%) were called active.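 How the source made its calls: active means B-score under library mean minus 4 SD, starting fluorescence ratio at most library mean plus 5 SD; inactive means the rest.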 For the sample, actives were picked, then their nearest neighbours and some compounds at random.
Each molecule was assayed against Potassium channel subfamily K member 3 (Homo sapiens) (UniProt O14649) (assay: blockers of TASK1 two-pore potassium channel – CHO cells, FluxOR thallium flux, B-score, primary screen (AID 602410;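 on B-score: more negative B-score means stronger inhibition of thallium flux through KCNK3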)). Details: CHO-KCNK3 thallium flux, FluxOR fluorescence, at 10 µM; hits give low values.
Chain of Potassium channel subfamily K member 3 (Homo sapiens) (O14649 whole entry, looked up): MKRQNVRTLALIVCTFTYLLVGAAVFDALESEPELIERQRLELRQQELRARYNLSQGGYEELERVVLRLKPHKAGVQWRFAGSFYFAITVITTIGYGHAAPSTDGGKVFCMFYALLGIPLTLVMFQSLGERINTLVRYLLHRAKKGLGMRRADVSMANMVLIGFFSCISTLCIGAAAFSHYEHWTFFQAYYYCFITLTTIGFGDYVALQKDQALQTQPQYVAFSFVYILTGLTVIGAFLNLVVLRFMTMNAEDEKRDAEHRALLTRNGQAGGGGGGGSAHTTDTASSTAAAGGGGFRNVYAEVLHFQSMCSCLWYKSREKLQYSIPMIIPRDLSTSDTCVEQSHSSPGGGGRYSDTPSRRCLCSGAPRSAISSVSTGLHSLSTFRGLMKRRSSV

**Q.** For `COc1cc(C(=O)CCc2ccc3c(c2)OCO3)cc(OC)c1OC`, which B-score is on record?
**A.** inactive

**Q.** For `COc1cc(C(=O)NCC(=O)N2CC=C(c3ccccc3)CC2)cc(OC)c1OC`, which B-score is on record?
**A.** inactive

**Q.** With `Cc1ccnc(N2C(=O)c3ccccc3C2Nc2ccc3c(c2)OCCO3)c1` (configuration not stated) as the molecule, how does the B-score read?
**A.** inactive

**Q.** With `Cc1ccc(S(=O)(=O)N2C[C@@H]3CCCC[C@@H]3[C@@H](C)[C@H]2c2cn(Cc3ccccc3)c3ccc(F)cc23)cc1` as the molecule, how does the B-score read?
**A.** inactive

**Q.** For `O=C(c1cc(COc2cccc(C(F)(F)F)c2)on1)N1CCSCC1`, which B-score is on record?
**A.** inactive

**Q.** How did the B-score turn out when `NS(=O)(=O)c1ccc(N2C(=O)C3C4CC(C(Br)C4Br)C3C2=O)cc1` (configuration not stated) was run?
**A.** inactive

**Q.** For `O=C(Nc1ccc2c(c1)OCCO2)c1ccc(Cl)c(S(=O)(=O)N2CCCCC2)c1`, which B-score is on record?
**A.** inactive

**Q.** How did the B-score turn out when `C=CCSc1nsc(NC(=O)Nc2cccc(C(C)=O)c2)n1` was run?
**A.** -9.78 (active)

**Q.** `CCC(C)C(=O)Nc1ccccc1N1CCN(c2ccc(F)cc2)CC1` (configuration not stated) was tested. Which B-score did it give?
**A.** inactive

**Q.** How did the B-score turn out when `CC(C)c1ccccc1OCC(O)CN(CC(O)COc1cccc2ccccc12)C(C)C` (configuration not stated) was run?
**A.** -9.21 (active)

**Q.** `COc1cc(C(=S)N2CCOCC2)cc(OC)c1OC(=O)c1cc([N+](=O)[O-])cc([N+](=O)[O-])c1` was tested. Which B-score did it give?
**A.** inactive

**Q.** With `CCOC(=O)C1CCCN(C(=O)c2sc3nc(C)nc(N4CCOCC4)c3c2C)C1` (configuration not stated) as the molecule, how does the B-score read?
**A.** inactive

**Q.** With `O=C(c1c(F)cccc1Cl)N1CCN(c2ccccn2)CC1` as the molecule, how does the B-score read?
**A.** inactive

**Q.** `Cc1cccc2c1-c1sc(C(=O)NCCCN3CCc4ccccc4C3)cc1CO2` was tested. Which B-score did it give?
**A.** -9.55 (active)

**Q.** Which B-score does the source give for `OC(CN=c1sc2ccccc2n1CC(O)COc1ccccc1)COc1ccccc1` (configuration not stated) here?
**A.** -12.6 (active)

**Q.** With `CC(C)N(Cc1ccccc1)C(=O)COC(=O)c1cnccn1` as the molecule, how does the B-score read?
**A.** inactive

**Q.** For `CC1CN(CCOc2ccccc2[N+](=O)[O-])CC(C)O1` (configuration not stated), which B-score is on record?
**A.** inactive

**Q.** With `COC(=O)c1ccccc1N=Nc1c(C)[nH][nH]c1=O` as the molecule, how does the B-score read?
**A.** inactive

**Q.** How did the B-score turn out when `Cc1[nH]c(C)c(S(=O)(=O)N2CCN(c3cccc(C(F)(F)F)c3)CC2)c1C(=O)N1CCCC1` was run?
**A.** inactive

**Q.** Which B-score does the source give for `CCc1ccc(C(=O)CSc2nnc(C)c(=O)[nH]2)cc1` here?
**A.** inactive

**Q.** With `Cc1ccc(NC(=O)CCCNC(=O)c2ccc(Cl)cc2)cc1S(=O)(=O)N1CCOCC1` as the molecule, how does the B-score read?
**A.** inactive

**Q.** `CCCN=C1NC(=O)C(CC(=O)NCCc2ccc(OC)c(OC)c2)S1` (configuration not stated) was tested. Which B-score did it give?
**A.** inactive

**Q.** With `O=C(Nc1ccccc1N1CCOCC1)c1ccncc1` as the molecule, how does the B-score read?
**A.** inactive

**Q.** Which B-score does the source give for `CC1(C)CC(N2CCN(C(c3ccccc3)c3ccccc3)CC2)=CC(=[N+]2CCCCC2)C1` here?
**A.** -8.86 (active)

**Q.** `COc1cccc(C(=O)Nc2cc3c(cc2Br)OCCCO3)c1` was tested. Which B-score did it give?
**A.** inactive

**Q.** For `CC(Oc1cccc(NC(=O)c2cccs2)c1)C(=O)c1ccccc1` (configuration not stated), which B-score is on record?
**A.** -11.3 (active)

**Q.** How did the B-score turn out when `O=C(CSc1nnc(-c2ccncc2)n1-c1ccc(Cl)cc1)Nc1ccc(C(=O)O)cc1` was run?
**A.** inactive

**Q.** Which B-score does the source give for `CC(=O)c1ccc(NC(=O)C(C)NCc2ccc(Cl)cc2)cc1` (configuration not stated) here?
**A.** inactive

**Q.** For `CCOc1ccc(NS(=O)(=O)c2cc(C)c(C)cc2C)cc1`, which B-score is on record?
**A.** inactive

**Q.** For `COc1ccc(CNCCCn2cnc3c(OCc4ccccc4)ncnc32)cc1`, which B-score is on record?
**A.** inactive

**Q.** Which B-score does the source give for `COc1cccc2cc(C(C)N(CCCN3CCOCC3)C(=O)Nc3ccc(Cl)cc3)oc12` (configuration not stated) here?
**A.** -10.2 (active)

**Q.** Which B-score does the source give for `CC(NC(=S)Nc1ccccc1)C(c1cccs1)N1CCOCC1` (configuration not stated) here?
**A.** inactive

**Q.** With `Cc1cc(C)c(C#N)c(SCc2ccccc2C(=O)O)n1` as the molecule, how does the B-score read?
**A.** inactive

**Q.** `Cc1nn(CC(=O)NCc2ccccn2)c(C)c1[N+](=O)[O-]` was tested. Which B-score did it give?
**A.** inactive

**Q.** For `Cc1ccc(NC(=O)COC(=O)C2CC2)cc1S(=O)(=O)N1CCOCC1`, which B-score is on record?
**A.** inactive

**Q.** Which B-score does the source give for `CCC(C(=O)NCCC(C)C)N(Cc1ccccc1Cl)C(=O)c1snc(C(N)=O)c1N` (configuration not stated) here?
**A.** inactive

**Q.** Which B-score does the source give for `COc1ccc(N(CC(=O)Nc2cc(OC)ccc2OC)S(=O)(=O)c2c(C)noc2C)cc1` here?
**A.** inactive

**Q.** Which B-score does the source give for `Cc1ccc(CN(C)Cc2cc(=O)oc3cc(C)c(Cl)cc23)cc1` here?
**A.** inactive

**Q.** With `CC(C)OCC(O)CN1CCN(C(c2ccccc2)c2ccccc2)CC1` (configuration not stated) as the molecule, how does the B-score read?
**A.** inactive

**Q.** With `O=C(N/N=C/c1cccc(OCc2ccccc2)c1)c1ccc(Br)o1` as the molecule, how does the B-score read?
**A.** -9.25 (active)

**Q.** `CC(=O)N1CC[n+]2c(-c3ccc([N+](=O)[O-])cc3)csc21` was tested. Which B-score did it give?
**A.** inactive

**Q.** For `Cc1ccc(C(=O)Nc2ccc3c(c2)OCCO3)cc1S(=O)(=O)N1CCOCC1`, which B-score is on record?
**A.** inactive

**Q.** How did the B-score turn out when `c1ccc(CCn2nnnc2CN2CCN(C3CCCC3)CC2)cc1` was run?
**A.** inactive

**Q.** Which B-score does the source give for `Cc1nc(N2CCN(c3ccccn3)CC2)c2c(C)c(C(=O)Nc3ccc(F)cc3)sc2n1` here?
**A.** -13 (active)

**Q.** Which B-score does the source give for `CCCCCc1nnc(NC(=O)c2ccc(=O)n(C)n2)s1` here?
**A.** inactive

**Q.** How did the B-score turn out when `CC(C)n1c(O)c(N=Nc2ccccn2)c2ccccc21` was run?
**A.** inactive

**Q.** Which B-score does the source give for `Cc1ccc(OCC(=O)c2cc(C)n(Cc3ccco3)c2C)c([N+](=O)[O-])n1` here?
**A.** inactive

**Q.** `COc1ccc(Nc2ncnc3ccc(Br)cc23)c(OC)c1` was tested. Which B-score did it give?
**A.** inactive

**Q.** How did the B-score turn out when `O=C(NC(=S)N1CCN(Cc2ccccc2)CC1)c1ccccc1` was run?
**A.** inactive

**Q.** `O=C(NC1CC1)C1CCCN(C(=O)NC2CCCCC2)C1` (configuration not stated) was tested. Which B-score did it give?
**A.** inactive

**Q.** For `N/C(Cc1ccc([N+](=O)[O-])cc1)=N\OC(=O)COc1ccc2ccccc2c1`, which B-score is on record?
**A.** -8.91 (active)

**Q.** How did the B-score turn out when `COC(=O)c1nc(NC(=O)c2ccc(C(C)(C)C)cc2)n[nH]1` was run?
**A.** inactive

**Q.** With `COc1ccc(NC(=O)c2sc3nc(C)nc(N4CCN(c5ccccn5)CC4)c3c2C)c(OC)c1` as the molecule, how does the B-score read?
**A.** inactive

**Q.** With `O=C1Nc2ccc(Br)cc2/C1=N/N=C/C1=C(N2CCOCC2)C(=C\c2ccccc2)/CC1` as the molecule, how does the B-score read?
**A.** inactive

**Q.** Which B-score does the source give for `O=C(C1CC(=O)N(c2ccc(Br)cc2)C1)N1CCCC1` (configuration not stated) here?
**A.** inactive

**Q.** `Cc1cc(Br)ccc1NC(=O)c1sc2ncn(CC(=O)N3CCN(c4ccccn4)CC3)c(=O)c2c1C` was tested. Which B-score did it give?
**A.** inactive

**Q.** With `Cc1nc(N2CCOCC2)c2c(C)c(C(=O)Nc3ccc(C(F)(F)F)cc3)sc2n1` as the molecule, how does the B-score read?
**A.** -8.85 (active)

**Q.** `O=C(NC1CCC(O)CC1)c1ccccc1OCc1ccc(F)cc1` (configuration not stated) was tested. Which B-score did it give?
**A.** inactive

**Q.** `COC(=O)C1=C(C(=O)OC)C(c2cc([N+](=O)[O-])ccc2O)c2sc(=O)[nH]c2S1` (configuration not stated) was tested. Which B-score did it give?
**A.** inactive

**Q.** How did the B-score turn out when `O=C(N/N=C/c1cccc(O)c1)c1cc2c(ccc3ccccc32)o1` was run?
**A.** inactive

**Q.** Which B-score does the source give for `CN1CCN(CCCNC(=O)c2cc3c(=O)oc4ccccc4c3s2)CC1` here?
**A.** inactive

**Q.** For `Cc1nnc(C)c2c(C)n(N)c(C)c12`, which B-score is on record?
**A.** inactive

**Q.** With `Cc1nonc1C1CCCN1C(=O)c1cc(COc2cccc(C(F)(F)F)c2)on1` (configuration not stated) as the molecule, how does the B-score read?
**A.** -9.02 (active)

**Q.** With `c1ccc2c(NC3C4CC5CC(C4)CC3C5)nc(N3CCOCC3)nc2c1` (configuration not stated) as the molecule, how does the B-score read?
**A.** -9.5 (active)

**Q.** With `CC(Oc1ccccc1[N+](=O)[O-])C(=O)N/N=C/c1ccoc1` (configuration not stated) as the molecule, how does the B-score read?
**A.** inactive

**Q.** With `COC(=O)c1ccc2c(=O)n(CCN3CCOCC3)c(SCC(=O)Nc3cccc(OC)c3)nc2c1` as the molecule, how does the B-score read?
**A.** inactive

**Q.** With `Cc1cccc(N(C(=O)Cn2nnc(-c3ccc(C)o3)n2)C(C(=O)NC2CCCC2)c2ccncc2)c1` (configuration not stated) as the molecule, how does the B-score read?
**A.** inactive

Reference: PubChem BioAssay AID602410 (Johns Hopkins Ion Channel Center, 2012)
